This is an account of results in PubChem BioAssay (EPA / NIEHS).

More than one record can exist for a structure, and the calls need not agree. Calls of active or inactive are those of the source. The calls were made as follows: active = hit-call score of the fitted dose curve at least 0.9, where 1 is the maximum; inactive = score below 0.9.

Read-out in this assay: Monocyte Chemoattractant Protein-1 (MCP1), CCL2 (gene 6347)
Briefly: BSK_LPS_MCP1: BioMAP Diversity Plus: LPS Assay for Monocyte Chemoattractant Protein-1 (MCP1) Biomarker Activity (AID 2283081).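 As to AC50: co-culture stimulated with LPS.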 The settings on record: primary human HUVEC with PBMC; actives raise or lower the signal. On the procedure: BSK_LPS is a cell-based, multiplexed-readout assay that uses umbilical vein endothelium and peripheral blood mononuclear cells, a human vascular primary cell co-culture, with measurements taken at 24 hours after chemical dosing in a 96-well plate.BSK_LPS_MCP1 is an assay component measured in the BSK_LPS assay. It measures MCP-1 antibody related to regulation of gene expression using ELISA technology.Data from the assay component BSK_LPS_MCP1 was analyzed into 1 assay endpoint. This assay endpoint, BSK_LPS_MCP1, was analyzed with bidirectional fitting relative to DMSO as the negative control and baseline of activity. Using a type of binding reporter, gain or loss-of-signal activity can be used to understand changes in the signaling as they relate to the gene CCL2. Furthermore, this assay endpoint can be referred to as a primary readout, because this assay has produced multiple assay endpoints where this one serves a signaling function. To generalize the intended target to other relatable targets, this assay endpoint is annotated to the cytokine intended target family, where the subfamily is chemotactic factor.
The levels of cell surface (or secreted, indicated by the prefix "s") biomarker endpoints were measured by ELISA. Overt cytotoxicity to cells in confluent adherent cultures (all systems other than the BT system) was assessed by measuring total protein levels using sulforhodamine B (SRB) staining in parallel cultures at the time of biomarker measurements, indicated as SRB endpoints. For proliferation assays for adherent cell types, individual cell types are cultured at sub-confluence and relative cell numbers quantified by SRB staining at time points optimized for each system (48 h: 3C and CASM3C systems; 72 h: BT and HDF3CGF systems; 96 h: SAg system). SRB was performed by staining cells with 0.1% SRB after fixation with 10% TCA and reading wells at 560 nm.Viability and proliferation of PBMC (T cells) was quantified by Alamar Blue reduction for the SAg and BT systems. For PBMC viability (referred to as PBMC Cytotoxicity within the assay endpoint names), cells were plated (75,000/well in a 96-well plate) and then chemical samples added for 1 h before addition of activators, SEB and TSST-1 (20 ng/mL final concentration each). Cells were incubated for 90 h. Then, Alamar Blue (20 uL/well) (Invitrogen, Cat DAL1100) was added for 6 h, and the plates were read with a fluorescence microplate reader at 546/580 nm (excitation/emission). For PBMC proliferation, cells were plated and activated as above but incubated for only 16 h prior to addition of Alamar Blue. Plates were read after 6 h.
`COc1cc(-c2ccc(N)c(OC)c2)ccc1N`: the outcome was inactive.

`C=CC(=O)OCCCCCC(C)C`: the outcome was inactive.

In the case of `NC(=O)O`, the outcome was inactive.

`CCCCC(CC)CO[N+](=O)[O-]` (stereo not given): the result was inactive.

With `C[C@]12CCC(=O)C[C@@H]1CC[C@@H]1[C@@H]2CC[C@]2(C)[C@@H](O)CC[C@@H]12`, the AC50 was 26 µM (active).

Take `O=[N+]([O-])c1ccc(O)c([N+](=O)[O-])c1`: the outcome was inactive.

As to `O=Cc1cccc(Oc2ccccc2)c1`, the outcome was inactive.

For `CC(C)(OO)c1ccccc1`, the outcome was inactive.

With `CN(C)N=O`, the outcome was inactive.

Turning to `Nc1ncc([N+](=O)[O-])s1`, the result was inactive.

On to `COP(=S)(OC)Oc1c(Cl)cc(C)cc1Cl`, for which the result was inactive.

As for `CCCCCCCCC(=O)NCc1ccc(O)c(OC)c1`, the result was inactive.

With `Oc1ccc(-c2ccccc2)cc1`, the result was inactive.

As to `CCOP(=S)(OCC)SCCS(=O)(=O)CC`, the result was inactive.

Consider `O=C(O)C(F)(F)C(F)(F)C(F)(F)C(F)(F)C(F)(F)C(F)(F)C(F)(F)C(F)(F)C(F)(F)C(F)(F)F`, for which the AC50 was 30.2 µM (active) and the result was inactive.

As to `CC1(C)Cc2cccc(O)c2O1`, the outcome was inactive.

Regarding `BrCCBr`, the result was inactive.

`CC(C)c1ccc(CO)cc1`: the result was inactive.

With `Nc1ccc(-c2ccc(N)c(Cl)c2)cc1Cl`, the outcome was inactive.

As to `CC(=O)C(Cl)C(=O)N(C)C` (stereo not given), the AC50 is 27 µM (active).

Regarding `O=C(OC1CCCCC1)c1ccccc1C(=O)OC1CCCCC1`, the AC50 was 27.9 µM (active).

`CCC(C)(C)c1ccc(O)c(C(C)(C)CC)c1`: the AC50 was 25.1 µM (active).

For `ClC(Cl)=C(Cl)C(Cl)=C(Cl)Cl`, the result was inactive.

Consider `C=C(C)C(=O)[O][Sn]([CH2]CCC)([CH2]CCC)[CH2]CCC`, for which the half-maximal activity concentration (AC50) is 0.331 µM (active).

For the compound `C[C@@H]1C[C@@H]([C@H](O)CC2CC(=O)NC(=O)C2)C(=O)[C@@H](C)C1`, the AC50 is 7.05 µM (active).

`CCC(=O)C(CC(C)N(C)C)(c1ccccc1)c1ccccc1` (stereo not given): the outcome was inactive.

In the case of `O=C(O)CCC(F)(C(F)(F)F)C(F)(F)F`, the outcome was inactive.

`CC(C)(C)c1cc(O)ccc1O`: the AC50 is 13 µM (active).

For `O=[N+]([O-])c1ccc2c3c(cccc13)CC2`, the result was inactive.

For the compound `ClC1=C(Cl)[C@]2(Cl)[C@H]3[C@H]([C@H]4C=C[C@H]3C4)[C@@]1(Cl)C2(Cl)Cl`, the outcome was inactive.

As for `O=S(=O)(c1ccc(Cl)cc1)c1ccc(Cl)cc1`, the result was inactive.

As for `NC(=S)Nc1ccccc1`, the result was inactive.

On to `COC(=O)Cc1ccccc1`, for which the outcome was inactive.

For the compound `COP(=S)(OC)Oc1ccc(Sc2ccc(OP(=S)(OC)OC)cc2)cc1`, the AC50 was 12.5 µM (active).

As for `O=C(O)C(F)(F)C(F)(F)C(F)(F)C(F)(F)C(F)(F)C(F)(F)F`, the result was inactive.

As to `CC(C)CCCCCCOC(=O)c1ccccc1C(=O)OCCCCCCC(C)C`, the outcome was inactive.

In the case of `CC(=O)OC(c1ccccc1)C(Cl)(Cl)Cl` (stereo not given), the outcome was inactive.

For the compound `Cn1sc(Cl)cc1=O`, the AC50 is 35.2 µM (active).

For the compound `CCCCCCCCc1ccc(O)cc1`, the AC50 is 37.4 µM (active).
